# Tau fluor counter: Counterscreen qHTS for Inhibitors of Tau Fibril Formation, Fluorescence Polarization | tau K18 P301L Alexa594 fluorescence, heparin fibrillization | Potency, µM (highest dose often 57.7 µM), inactives show at the top dose activity change, negative = decrease | 0.93% of 280,000 active | AID 1463, 2008; further: potency means the concentration at half of the fitted maximal effect; nearly all actives have a fitted effect of over 55% in size
#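 Human tau K18 P301L (15 uM unlabeled, 0.24 uM Alexa 594-labeled) in 100 mM sodium acetate pH 7 with 20 uM heparin, 6 hr at 37 C. ThT 30 uM added, 1 hr ambient; Alexa 594 FP and total fluorescence read at 555/632 nm.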
# Tau fibril FP: qHTS for Inhibitors of Tau Fibril Formation, Fluorescence Polarization. Microtubule-associated protein tau (Homo sapiens), P10636. K18 P301L tau heparin fibrillization, Alexa594 FP, 6 h. Potency, µM (doses to about 57.7 µM), inactives show top-dose activity, negative = inhibition, hits mostly inhibitors. 0.39% of 280,000 active. AID 1468, 2008; further: potency means the concentration at half of the fitted maximal effect; nearly all actives have a fitted effect of over 55% in size
# Target sequence (P10636 561-689 P618L limits assumed): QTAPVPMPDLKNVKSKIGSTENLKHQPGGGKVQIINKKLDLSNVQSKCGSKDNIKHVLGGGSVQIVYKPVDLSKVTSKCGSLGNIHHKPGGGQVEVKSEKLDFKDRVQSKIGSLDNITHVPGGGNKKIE
#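 K18 P301L tau (15 uM unlabeled/0.24 uM Alexa 594-labeled, final) + compound + heparin 20 uM final; 100 mM NaOAc pH 7; 6 hr 37 C; ThT 30 uM final added, 1 hr RT; FP ex 555/em 632 nm.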
# TRb SRC2 PPI: qHTS for Inhibitors of the Interaction of Thyroid Hormone Receptor and Steroid Receptor Coregulator 2 | Thyroid hormone receptor beta (Homo sapiens), P10828 | TRbeta-SRC2 peptide binding, fluorescence polarization; receptor liganded with 1 µM T3 | Potency, µM (titrated, usually from 106 µM), without a hit: at the highest dose activity change, negative = inhibition, actives largely listed as inhibitors | 0.065% of 280,000 active | AID 1469, 2008;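 further: potency means the concentration at half of the fitted maximal effect; plate controls were bound peptide for no effect and peptide without receptor for full effect; nearly all actives have a fitted effect of over 50% in size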
# Target sequence (P10828 whole entry, looked up): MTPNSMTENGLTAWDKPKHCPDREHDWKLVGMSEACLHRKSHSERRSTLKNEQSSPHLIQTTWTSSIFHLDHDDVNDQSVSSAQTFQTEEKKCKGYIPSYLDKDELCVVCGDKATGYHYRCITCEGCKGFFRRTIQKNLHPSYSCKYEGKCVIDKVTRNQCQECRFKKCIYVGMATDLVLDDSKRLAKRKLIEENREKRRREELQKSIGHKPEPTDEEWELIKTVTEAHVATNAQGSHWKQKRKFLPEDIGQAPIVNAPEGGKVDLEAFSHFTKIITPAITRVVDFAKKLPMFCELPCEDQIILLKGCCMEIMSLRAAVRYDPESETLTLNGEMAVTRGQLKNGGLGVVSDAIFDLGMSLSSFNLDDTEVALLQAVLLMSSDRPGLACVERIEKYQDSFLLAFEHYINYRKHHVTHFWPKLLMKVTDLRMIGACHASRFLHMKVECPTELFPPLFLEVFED
#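 Fluorescence polarization of 20 nM Texas Red SRC2 peptide (20-aa NR interaction domain) bound to 0.6 uM human TRb ligand-binding domain, with 1 uM T3, after 5 hr at ambient temperature; inhibition seen as decreased polarization.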
# TR SRC2 fluor cs: Total Fluorescence Counterscreen for Inhibitors of the Interaction of Thyroid Hormone Receptor and Steroid Receptor Coregulator 2; AID 1479, 2009; Potency, µM (doses to about 106 µM), for inactives: at the top dose fluorescence change, negative = quenching; TRb/SRC2 Texas Red total fluorescence interference; 0.29% of 280,000 active; active means well fitted curve in either direction with a large enough effect; inconclusive means small, poorly fitted or top-dose-only effect; further: potency means the concentration at half of the fitted maximal effect
#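 Human TRb ligand-binding domain at 0.6 uM with 20 nM Texas Red SRC2 peptide in Tris buffer containing 1 uM T3 and 5% DMSO, incubated with compound 5 h at ambient temperature. Total fluorescence (555/632 nm) calculated as parallel + 2 × perpendicular.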
# Tau ThT inhib: qHTS for Inhibitors of Tau Fibril Formation, Thioflavin T Binding; Microtubule-associated protein tau (Homo sapiens), P10636; recombinant tau K18 P301L (four-repeat tau fragment), heparin-induced fibrillization, ThT fluorescence; Potency, µM (highest dose often 57.4 µM), without a hit: at the highest dose activity, negative = inhibition, actives largely listed as inhibitors; 2.1% of 270,000 active; AID 1460, 2008; further: potency means the concentration at half of the fitted maximal effect; nearly all actives have a fitted effect of over 55% in size
#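 Heparin-induced (20 uM) aggregation of recombinant human K18 P301L tau, 15 uM unlabeled with 0.24 uM labeled, pH 7 acetate buffer, 6 hr at 37 C with compound. Fibrils quantified by 30 uM ThT fluorescence after 1 hr ambient incubation.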
# PNC assembly inh: High Content Assay for Compounds that inhibit the Assembly of the Perinucleolar Compartment; activity change (PNC), negative = inhibition, % at 10 µM; PC3M PTB-GFP, PNC prevalence imaging, 16 h; stronger effect = lower value; AID 2417, 2010; 3.1% of 140,000 active;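 active means readout at or below -70, meaning at least 70% loss of cells showing the perinucleolar compartment, a nuclear body marking cancer cells; inconclusive means readout between -30 and a set limit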;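 further: plate controls were DMSO wells for no effect and camptothecin positive control wells for full effect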
#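 Compounds are pinned in duplicate onto adhered PC3M cells stably expressing GFP-tagged PTB and incubated 16 h at 37 C. Cells are then fixed, nuclei stained with Hoechst, and PNC-positive cells counted.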
# Numbers without * were called inactive; ? = inconclusive; . = no result shown; [ ] = dose if it differs, or a comment. Rows were chosen to be rich in hits. Some 4.6% of all compounds tested hit in one or more screens of this group. Unless noted, the call rests on the fitted dose curve; in most records, active means well fitted curve in the direction sought with a large enough effect; inconclusive means small, poorly fitted or top-dose-only effect, or another doubt; inactive means no such curve, though single readings can be large; an effect the other way counts as inactive or inconclusive. Unless noted, on the % scale 0 is the no-effect control and ±100 the full control effect.
SMILES,Tau fluor counter,Tau fibril FP,TRb SRC2 PPI,TR SRC2 fluor cs,Tau ThT inhib,PNC assembly inh
COc1cc(/C=N/NC(=O)c2sc(N)c(C#N)c2C)cc(Br)c1O,?,14%,12%,?,4.5µM*,-2
CCC(=O)N/N=C/c1ccc(-c2ccc(Cl)cc2)o1,-9%,7%,0%,-6%,?,.
CC1CC=C2C(C#N)=C(N)C(C#N)(C#N)C(c3cccs3)C2C1 (stereo not given),-15%,?,-3%,1%,?,-17
C=COCCn1c(=N)n(CCC)c2ccccc21,?,28µM*,-1%,-7%,-4%,?
Cc1noc2ncnc(SCc3ccc(C(F)(F)F)cc3)c12,-21%,-12%,-4%,0%,-14%,.
c1ccc2c3c([nH]c2c1)-c1[nH]ncc1CC3,?,?,1%,-1%,?,-3
COc1ccc(CCNC(=O)CCn2c(=O)c3ccccc3n(CC(=O)Nc3ccc(C)cc3C)c2=O)cc1OC,-19%,?,5%,6%,-19%,.
Cc1nn(Cc2ccccc2)c(C)c1NC(=O)c1cc(C(C)C)on1,-14%,-16%,5%,-21%,2%,.
Cc1c2ccccc2c(CSC(=N)N)c2ccccc12,-28%,?,-8%,-3%,13µM*,.
Nc1ncnc2oc(-c3ccco3)c(-c3ccco3)c12,?,?,-5%,?,20µM*,-7
CCC/C=C1/CCCOC(C(=O)NCc2ccc(C)o2)(C(F)(F)F)C1 (stereo not given),.,.,-1%,-1%,.,.
COc1ccc(-c2cnnc(N/N=C/c3ccc(O)cc3)n2)cc1,?,1%,2%,-6%,?,.
CCn1c(O)c(/C=N/N=C2CCCCC2)c2cc(C3=NNC(=O)CC3)ccc21,-28%,-4%,1%,-7%,10µM*,.
CC1CCCCN1C(=O)CSc1nc2ccsc2c(=O)n1Cc1ccccn1 (stereo not given),5%,?,-1%,1%,-2%,50
Cc1nn(-c2ccccc2)c(C)c1/C=N/NC(=O)c1cc(-c2ccccc2)n[nH]1,-24%,-6%,1%,-15%,?,-87*
COC(=O)c1ccc2nc(C)cc(Nc3ccc(N(C)C)cc3)c2c1,?,-2%,4%,-5%,?,-119*
CC/C(C)=N/Nc1nc(-c2cc3cccc(OC)c3oc2=O)cs1,?,-5%,2%,-10%,18µM*,.
Cc1ccc(NC(=O)c2ccccc2NS(=O)(=O)c2ccc(Cl)s2)cc1,-18%,9%,10%[53 µM],-4%[53 µM],-15%,-82*
COc1ccc(N2CCN(c3csc4ccccc4c3=O)CC2)cc1,?,-5%,4%,0%,11µM*,.
Cc1cc(N)ccc1N=Nc1c(C)n(C)n(-c2ccccc2)c1=O,-15%,5%,8%,1%,?,17
Cc1ccc(NS(=O)(=O)c2ccc(OCC(=O)NCc3ccco3)cc2)cc1,-7%,-5%,4%,1%,-3%,25
O=C(/C=C/c1ccc(Cl)c([N+](=O)[O-])c1)Nc1ccc(NC(=O)c2ccco2)cc1,?,-13%,3%,-9%,?,2
COC(=O)c1ccc2c(c1)C(C)(C)C(/C=C/c1ccccc1O)=[N+]2C,25µM*[fluorescent],?,20µM*,20µM*[fluorescent],10µM*,-19
C=CCN1C(=O)CS/C1=C(\C#N)S(=O)(=O)c1ccc(C)cc1,-15%,-2%,?,40µM*[fluorescent],-21%,11
C/C(=N\NC(=O)c1c(Br)c(C)nn1C)c1cccc(NC(=O)C2CCC2)c1,0%,-2%,8%,1%,?,31
SMILES,Tau fluor counter,Tau fibril FP,TRb SRC2 PPI,TR SRC2 fluor cs,Tau ThT inhib,PNC assembly inh
O=C(CSc1nc(-c2ccco2)cc(C(F)(F)F)n1)NN1CCOCC1,5%,4%,1%,-1%,-5%,.
COc1cc2c(cc1OC)C(COc1ccc(F)cc1)N(C(=O)Cc1ccccc1)CC2 (stereo not given),-8%,6%,4%,-1%,-17%,.
COc1cc(/C=C2\SC(c3ccccc3)=NC2=O)cc(Cl)c1O,?,?,-2%,-2%,4.5µM*,.
O=C(CSc1ccc(Cl)cc1)NN=C1CCCCCC1,-3%,7%,-4%,-1%,-3%,.
CN(C)/N=C/C=C1\CCC/C(=C\c2ccc(F)c(F)c2)C1=O,-11%,1%,0%,-2%,2%,.
Cn1cccc1C(C(=O)NC1CCCCC1)N(C(=O)Cc1cccs1)C1CC1 (stereo not given),5%,-3%,-17%,2%,-5%,17
Cc1cc(C(=O)Nc2ccc(Cl)cc2)c2c(C)nn(-c3ccccc3)c2n1,-27%,?,3%,-1%,-3%,.
C=CCn1c(SCC(=O)N2CCN(c3ccc(F)cc3)CC2)nnc1-c1cccs1,-17%,2%,-5%,-2%,?,-96*
CCOC(=O)c1c(NC(=O)c2ccco2)sc2c1CCCC2,-7%,2%,3%,-1%,-7%,-25
COCCN=c1scc(-c2cc(OC)c(OC)c(OC)c2)n1/N=C/c1c(C)[nH]c2ccccc12,7.9µM*[quencher],6%,0%,6%,?,-29
O=C(CSc1oc(-c2ccccc2)nc1S(=O)(=O)c1ccc(F)cc1)NCC1CCCO1 (stereo not given),-6%,-6%,-1%,-3%,-10%,-100*
Cc1ccc2c(c1)C(=O)[C@@]1(O)CCN(c3ccccc3)C1=N2,-20%,-5%,3%,-2%,20µM*,.
O=C(O)c1cc(-c2ccc(/C=N/Nc3ccc([N+](=O)[O-])cn3)o2)ccc1Cl,?,-5%,3%,-11%,1.3µM*,.
O=C(N/N=C/c1cccc([N+](=O)[O-])c1O)c1cccs1,-12%,15%,7%,-4%,5µM*,-20
O=C(O)c1ccc(/C=C2\SC(=S)N(Nc3ccccc3)C2=O)cc1,?,-17%,7%,-2%,?,.
CCC1CN(C(=O)N2CCC(C(=O)NCc3ccco3)CC2)c2ccccc2O1 (stereo not given),3.5µM*[quencher],?,2%,4%,16%,.
